Data from PubChem BioAssay (NCI).
This is part of a sample that, as a whole, favours compounds with a hit. Of some 83,000 tested, about 20% had one in any assay.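 Results are percent growth after 48 hours of single-concentration exposure. 100 means growth as in untreated cells, lower positive values show inhibition; negative values down to -100 show cell death.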 Values without a mark were called inactive. Activity calls are given as the source filed them. Rule for the calls: active = growth percent below 10; inactive = the rest.

How the values were obtained:
Assay in all cases: NCI-60 one-dose screen, 48 h (100 = growth as untreated, 0 = no growth, -100 = all killed)
Conditions in all cases: 10 µM unless noted
NCI-H23 lung = test system: NCI-H23 lung
NCI-H226 lung = test system: NCI-H226 lung
NCI-H322M lung = test system: NCI-H322M lung
HOP-62 NSCLC = test system: HOP-62 NSCLC
NCI-H460 lung = test system: NCI-H460 lung
HOP-92 NSCLC = test system: HOP-92 NSCLC
NCI-H522 lung = test system: NCI-H522 lung
A549/ATCC NSCLC = test system: A549/ATCC NSCLC
786-0 renal = test system: 786-0 renal
COLO 205 colon = test system: COLO 205 colon
DU-145 prostate = test system: DU-145 prostate
K-562 leukemia = test system: K-562 leukemia
MALME-3M melanoma = test system: MALME-3M melanoma
MDA-MB-231 breast = test system: MDA-MB-231 breast
RXF 393 renal = test system: RXF 393 renal
SF-268 CNS = test system: SF-268 CNS
SF-295 CNS = test system: SF-295 CNS
SF-539 CNS = test system: SF-539 CNS
UACC-257 melanoma = test system: UACC-257 melanoma
M14 melanoma = test system: M14 melanoma

| Compound | growth (NCI-H23 lung) | growth (NCI-H226 lung) | growth (NCI-H322M lung) | growth (HOP-62 NSCLC) | growth (NCI-H460 lung) | growth (HOP-92 NSCLC) | growth (NCI-H522 lung) | growth (A549/ATCC NSCLC) | growth (786-0 renal) | growth (COLO 205 colon) | growth (DU-145 prostate) | growth (K-562 leukemia) | growth (MALME-3M melanoma) | growth (MDA-MB-231 breast) | growth (RXF 393 renal) | growth (SF-268 CNS) | growth (SF-295 CNS) | growth (SF-539 CNS) | growth (UACC-257 melanoma) | growth (M14 melanoma) |
| --- | --- | --- | --- | --- | --- | --- | --- | --- | --- | --- | --- | --- | --- | --- | --- | --- | --- | --- | --- | --- |
| Fc1cc2c(cc1Cl)N(c1ncnc3ccc(-c4cnc5[nH]ncc5c4)cc13)CC2 | 73.3% | 49.5% | 52.1% | 54.8% | 54.7% | 34.5% | 55.9% | 44% | 65% | 79.2% | 56.2% | 77.5% | 77.3% | 52.7% | 38.5% | 57.3% | 72.9% | 68.2% | 86.3% | 85.5% |
| C/C(=N\NC(=O)c1ccccc1O)c1cccc(/C(C)=N/NC(=O)c2ccccc2O)n1 | 44.4% | 50% | 38.7% | 30.3% | 21.3% | 43.5% | 61.4% | 54.6% | 33.6% | 35.2% | 55.8% | 57.2% | 20.9% | 52.7% | 93.7% | 31.8% | 7.95% (active) | -24.4% (active) | 87.6% | 48.6% |
| CC(C)c1ccc(NC(=O)Nc2ccc(NC(=O)CCCC(=O)NOCc3ccccc3)cc2)cc1 | 98.4% | 85.2% | 90.6% | 91.2% | 77.9% | 104% | 71.3% | 85.3% | 101% | 93.4% | 94.3% | 83.4% | 82.8% | 93.9% | 109% | 95.9% | 91.2% | 75.1% | 86.5% | 97.3% |
| Cc1nnc(-n2c(O)cc(=O)n(-c3ccccc3)c2=S)nc1/C=C/c1ccc(N(C)C)cc1 | 60.9% | 61.2% | 50.5% | 39.2% | 62.4% | 43.7% | 19.2% | 51.2% | 49.5% | 39.7% | 73.7% | 30.1% | 63.3% | 45.6% | 83.3% | 78.4% | 62% | 66% | 35.3% | 49.8% |
| O=C(Nc1ncc(Cc2ccc(Cl)c(C(F)(F)F)c2)s1)c1ccc2nnsc2c1 | 37.4% | 66.5% | 69.2% | 51.5% | 27.2% | 64.9% | 38.7% | 40.7% | 53.2% | 57.3% | 53.7% | 24.7% | 48.7% | 67.4% | 75.6% | 50.7% | 20% | 5.13% (active) | 64.9% | 32.2% |
| Cc1ccc(-n2c(=S)[nH]c3sc4c(c3c2=O)CCC(=O)C4)cc1 | 68.7% | 83.4% | 89.5% | 63.6% | 17.2% | 57% | 10.2% | 51.8% | 29.5% | 81.6% | 37.8% | 17% | 50.9% | 54.6% | 23.8% | 48.2% | 47.9% | 11.8% | 54.5% | 25.9% |
| Oc1ccc(CN2CCC(N3CCCCC3)CC2)c2cccnc12 | 19% | 69.8% | 31.3% | 5.32% (active) | 9.43% (active) | -11.8% (active) | -1.28% (active) | 17.4% | 48.2% | 112% | 37.9% | 15.8% | 9.88% (active) | 15.2% | 29.6% | 38.9% | 38.4% | 22% | 21% | 30.3% |
| O=C1/C(=C/c2cccs2)SC(=S)N1CCCN1CCOCC1 | 96.7% | 95.5% | 94.7% | 111% | 99% | 23% | 71.5% | 93.2% | 92.7% | 111% | 92% | 85.4% | 84.3% | 82.7% | 99.6% | 102% | 102% | 92.7% | 93.9% | 93.4% |
| N#CC1=C(c2ccc(Cl)cc2)Nc2c(c(-c3ccc(Cl)cc3)nn2-c2ccccc2)C12C(=O)Nc1ccc(Cl)cc12 (stereo not given) | 42.3% | 67% | 83.3% | 65% | 35.5% | -3.13% (active) | 25.7% | 31% | 59.1% | 51% | 76.6% | 24.3% | 77% | 50.1% | 21.3% | 38.2% | 23.2% | 74.2% | 63.4% | 41.9% |
| O=C1c2cccnc2C(=O)c2c1c(C(=O)NCCn1ccnc1)c1ccccn21 | 5.02% (active) | 51.5% | 22.3% | 14% | -41.3% (active) | 56.3% | -9.62% (active) | 1.78% (active) | 49% | -27.6% (active) | 29.9% | 29.3% | -68.8% (active) | 13.6% | 59.7% | 23.6% | 29.5% | 9.99% (active) | -29% (active) | 7.17% (active) |
| CCN(CC)CCOc1ccc(C(=C(C)c2ccc(Cl)cc2)c2ccc(OCCN(CC)CC)cc2)cc1 | 3.75% (active) | 103% | -29.9% (active) | -61.5% (active) | -76.6% (active) | 6.28% (active) | -67.2% (active) | -68.9% (active) | -97.6% (active) | -68.7% (active) | -36.4% (active) | -37.2% (active) | -84.1% (active) | -84.9% (active) | -73.7% (active) | -37.9% (active) | -77.6% (active) | -92.6% (active) | -69.9% (active) | -89.8% (active) |
| Cc1c(-c2nc3ccc(F)cc3c(=O)[nH]2)c2ccccc2n1C | 50.5% | 61.1% | 78.5% | 38.4% | 16.2% | 60.5% | 42% | 46.4% | 37.9% | 30.9% | 53.6% | 15% | 48.4% | 57.8% | 14.3% | 54.1% | 15.1% | 23.8% | 55% | 18.2% |
| CC(C)(C)c1cc(-c2nc3ccc(N4CCN(S(C)(=O)=O)CC4)cc3[nH]2)cc(C(C)(C)C)c1O | 96.2% | 91.9% | 100% | 76.7% | 90.6% | 85.6% | 78.1% | 83.4% | 101% | 101% | 99.1% | 78.4% | 82.4% | 104% | 92.6% | 93.1% | 91.1% | 86.5% | 98.9% | 98.3% |
| O=C1/C(=C/c2ccc(F)cc2)COc2ccc(O)cc21 | 97% | 108% | 94.6% | 104% | 98.8% | 104% | 75.7% | 92.5% | 79.8% | 94.3% | 96.5% | 4.82% (active) | 85.6% | 97.2% | 104% | 90% | 104% | 87.2% | 107% | 88.1% |
| Clc1ccc(Nc2nnc(COc3ccccc3)c3ccccc23)cc1 | 4.18% (active) | 1.78% (active) | 21.2% | 13.1% | 3.1% (active) | -28% (active) | -17.4% (active) | 4.64% (active) | 5.25% (active) | -5.75% (active) | 10.4% | 2.77% (active) | -13.5% (active) | 11.4% | -5.93% (active) | 13.2% | -1.11% (active) | 8.42% (active) | -24.9% (active) | -9.99% (active) |
